Experimental findings from PubChem BioAssay are described below.

The source made the active and inactive calls.

The test system of assay [1] is Plasmodium falciparum Sir2 (PF13_0152, Sir2A). As to the kind of experiment: Plasmodium falciparum Sir2A binding compounds – biochemical, small-molecule microarray, 635 nm fluorescence, primary screen (AID 1098).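 Note: score merges spot fluorescence intensity with its signal-to-noise ratio.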 Particulars: fluorescence 635 nm, higher = more signal.
Assay [2] in a line: probe aDKK1 binding to arrayed compounds – biochemical, biotinylated probe, 635/667 nm fluorescence, primary screen (AID 1099).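 Note: score merges 667nm spot fluorescence with signal to noise across triplicate slides.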 Particulars: small-molecule microarray, higher = more signal.
Assay [3] can be described thus: probe aCHRDL2 binding to arrayed compounds – biochemical, biotinylated probe, 635/667 nm fluorescence, primary screen (AID 1100). Particulars: small-molecule microarray, higher = more signal.
Assay [4] can be described thus: change in splice reporter luminescence, either direction, cell-based, HEK293, spliceosome inhibition project, primary screen (AID 1101).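 Note: HEK293 cells carrying a splicing-competent luciferase reporter gene; test concentration not given here.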 Particulars: HEK293 splicing luciferase reporter, 24 h, higher = more signal, called active from +8 up or from −8 down. A general note: Reporter assays use an easily measured gene product as a stand-in for the process of interest.
Assay [5] addresses Fibroblast growth factor 10 (Homo sapiens) (UniProt O15520). As to the kind of experiment: compounds binding fibroblast growth factor 10 – biochemical, small-molecule microarray, 635 nm fluorescence, primary screen (AID 1102). Particulars: FGF10 binding, fluorescence 635 nm, higher = more signal.
The subject of assay [6] is glycogen synthase kinase-3 (GSK3A per assay name; protocol says GSK3B). As to the kind of experiment: compounds binding glycogen synthase kinase-3 – biochemical, small-molecule microarray, 635 nm fluorescence, GSK3A, primary screen (AID 1103). Note: the record names both GSK3A and GSK3B. Particulars: fluorescence 635 nm, higher = more signal.
For assay [7], the target named is Epidermal growth factor receptor (Homo sapiens) (UniProt P00533). As to the kind of experiment: compounds binding epidermal growth factor receptor – biochemical, small-molecule microarray, 635 nm fluorescence, primary screen (AID 1104).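 Note: score merges 667 nm emission intensity with spot signal to noise over triplicate slides.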 Particulars: EGFR binding, higher = more signal.
Assay [8] has as its target Follistatin-related protein 3 (Homo sapiens) (UniProt O95633). Kind of assay: compounds binding follistatin-related protein 3 – biochemical, small-molecule microarray, 635 nm fluorescence, primary screen (AID 1105).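 Note: score merges emission near 667 nm and signal to noise per printed spot across three slides.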 Particulars: FSTL3 binding, higher = more signal.
Assay [9] addresses Dickkopf-related protein 1 (Homo sapiens) (UniProt O94907). As to the kind of experiment: small molecules binding DKK1 protein – biochemical, small-molecule microarray, 635 nm fluorescence scan, primary screen (AID 1106).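 Note: score merges emission near 667 nm with signal to noise over three replicate slides.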 Particulars: higher = more signal.
The subject of assay [10] is Inhibin beta A chain (activin A). As to the kind of experiment: small molecules binding activin A – biochemical, small-molecule microarray, 635 nm fluorescence scan, primary screen (AID 1107).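 Note: mouse activin A protein probed at 4.33 µg/mL on printed slides; score merges bound-protein fluorescence near 667 nm with spot signal-to-noise.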 Particulars: INHBA, higher = more signal.
The subject of assay [11] is Human papillomavirus type 1a protein E7 (residues 44-93). As to the kind of experiment: small molecules binding HPV E7 44-93 – biochemical, small-molecule microarray, residues 44-93, 635 nm fluorescence, primary screen (AID 1108).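 Note: E7 fragment applied at 1 µg/mL in TBST for 1 h at 4 C; score combines spot fluorescence with its signal to noise ratio.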 Particulars: fluorescence 635 nm, higher = more signal.
Assay [12] can be described thus: hepatitis C replication reporter changes, two-sided – Huh7 cells, luciferase reporter, HCV replication inhibitor project, primary screen (AID 1109).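 Note: huh7 hepatoma cells harbouring a luciferase neomycin HCV replicon reporter; luciferase luminescence as measure of HCV replicon replication; test concentration not given here.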 Particulars: Huh7 HCV replicon luciferase reporter, 48 h; higher = more signal.
Assay [13] addresses Left-right determination factor 2 (Homo sapiens) (UniProt O00292). Kind of assay: small molecules binding LEFTY2 protein – biochemical, small-molecule microarray, 635 nm fluorescence scan, primary screen (AID 1110). Particulars: higher = more signal.
Assay [14] concerns the target Calmodulin-1 (Homo sapiens) (UniProt P0DP23). Kind of assay: small molecules binding calmodulin-1 with EGTA – biochemical, small-molecule microarray, Cy5-labelled CALM1, profiling panel (AID 1111).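 Note: labelled calmodulin applied in Tris saline Tween buffer holding calcium plus EGTA and DTT.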 Particulars: Cy5-CALM1 binding fluorescence, higher = more signal.
Assay [15] has the same target. As to the kind of experiment: small molecules binding Ca-loaded calmodulin-1 – biochemical, small-molecule microarray, Cy5-labelled CALM1, plus calcium, artefact control for SMM control-protein annotation, profiling panel (AID 1112).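 Note: score merges spot fluorescence with signal to noise from triplicate slides.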 Particulars: Cy5-CALM1 binding fluorescence, higher = more signal.
Assay [16] can be described thus: probe aWnt5a binding to arrayed compounds – biochemical, biotinylated probe, 635/667 nm fluorescence, primary screen (AID 1113).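 Note: score merges 667 nm fluorescence intensity with signal-to-noise per printed feature.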 Particulars: small-molecule microarray, higher = more signal.
Assay [17] in a line: probe aShh binding to arrayed compounds – biochemical, biotinylated probe, 635/667 nm fluorescence, primary screen (AID 1114).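 Note: probe is biotin-labelled aShh protein from a stem cell growth factor screen; measures binding of labelled protein to compounds printed on the slide; score merges feature fluorescence at 667 nm with signal-to-noise.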 Particulars: small-molecule microarray, higher = more signal.
Assay [18] in a line: probe aNog binding to arrayed compounds – biochemical, biotinylated probe, 635/667 nm fluorescence, primary screen (AID 1115).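 Note: probe is biotinylated aNog protein used at 0.15 µg/mL for 1 h at 4 C; z-score combines 667 nm fluorescence of each spot with its signal to noise.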 Particulars: small-molecule microarray, higher = more signal.
In assay [19] the target is Torsin-1A-interacting protein 1 (Homo sapiens) (UniProt Q5JTV8). As to the kind of experiment: compound microarray binding of lysate hLAP1 – cell lysate, small-molecule microarray, COS7 lysate, 635/667 nm fluorescence, primary screen (AID 1116). Particulars: 635 nm fluorescence, higher = more signal.
In assay [20] the target is Alpha-bungarotoxin (Bungarus multicinctus) (UniProt P60615). Kind of assay: compounds binding labelled alpha-BTX control protein – biochemical, small-molecule microarray, Alexa647 label, 635/667 nm fluorescence, artefact control for SMM control protein annotation, profiling panel (AID 1117). Particulars: alpha-BTX-A647 binding fluorescence, higher = more signal.
Chain of Alpha-bungarotoxin (Bungarus multicinctus) (P60615 whole entry, looked up): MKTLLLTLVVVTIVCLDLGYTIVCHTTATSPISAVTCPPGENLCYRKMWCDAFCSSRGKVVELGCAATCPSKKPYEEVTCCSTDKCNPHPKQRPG

Chain of Fibroblast growth factor 10 (Homo sapiens) (O15520 whole entry, looked up): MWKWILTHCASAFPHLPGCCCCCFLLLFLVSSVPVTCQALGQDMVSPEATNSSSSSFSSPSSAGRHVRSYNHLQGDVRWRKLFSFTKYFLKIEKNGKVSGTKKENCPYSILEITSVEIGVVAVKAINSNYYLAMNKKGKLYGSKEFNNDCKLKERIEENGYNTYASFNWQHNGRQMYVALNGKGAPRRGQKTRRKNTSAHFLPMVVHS
Chain of Torsin-1A-interacting protein 1 (Homo sapiens) (Q5JTV8 whole entry, looked up): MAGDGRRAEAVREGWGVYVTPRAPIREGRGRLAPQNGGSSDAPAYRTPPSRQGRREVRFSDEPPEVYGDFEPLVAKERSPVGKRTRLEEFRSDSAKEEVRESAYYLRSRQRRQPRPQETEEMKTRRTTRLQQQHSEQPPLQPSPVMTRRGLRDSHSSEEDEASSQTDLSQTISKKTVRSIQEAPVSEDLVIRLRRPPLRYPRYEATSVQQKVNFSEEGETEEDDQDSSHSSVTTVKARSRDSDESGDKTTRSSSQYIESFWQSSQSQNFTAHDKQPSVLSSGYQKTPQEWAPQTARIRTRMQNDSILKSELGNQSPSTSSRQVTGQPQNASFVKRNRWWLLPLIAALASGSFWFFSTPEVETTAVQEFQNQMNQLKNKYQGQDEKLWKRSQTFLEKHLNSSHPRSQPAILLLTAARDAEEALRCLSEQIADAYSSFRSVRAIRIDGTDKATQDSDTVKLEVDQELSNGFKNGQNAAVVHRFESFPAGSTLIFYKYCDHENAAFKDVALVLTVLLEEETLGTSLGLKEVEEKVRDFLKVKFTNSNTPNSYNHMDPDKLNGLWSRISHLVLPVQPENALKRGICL
Chain of Dickkopf-related protein 1 (Homo sapiens) (O94907 whole entry, looked up): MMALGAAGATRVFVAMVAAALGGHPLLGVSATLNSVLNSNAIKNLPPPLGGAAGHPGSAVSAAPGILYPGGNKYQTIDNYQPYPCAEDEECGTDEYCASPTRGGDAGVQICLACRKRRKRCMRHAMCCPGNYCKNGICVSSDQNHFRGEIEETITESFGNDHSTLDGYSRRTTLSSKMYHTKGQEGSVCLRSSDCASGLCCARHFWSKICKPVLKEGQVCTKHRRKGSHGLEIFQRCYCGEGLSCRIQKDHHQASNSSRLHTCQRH
Chain of Epidermal growth factor receptor (Homo sapiens) (P00533 whole entry, looked up): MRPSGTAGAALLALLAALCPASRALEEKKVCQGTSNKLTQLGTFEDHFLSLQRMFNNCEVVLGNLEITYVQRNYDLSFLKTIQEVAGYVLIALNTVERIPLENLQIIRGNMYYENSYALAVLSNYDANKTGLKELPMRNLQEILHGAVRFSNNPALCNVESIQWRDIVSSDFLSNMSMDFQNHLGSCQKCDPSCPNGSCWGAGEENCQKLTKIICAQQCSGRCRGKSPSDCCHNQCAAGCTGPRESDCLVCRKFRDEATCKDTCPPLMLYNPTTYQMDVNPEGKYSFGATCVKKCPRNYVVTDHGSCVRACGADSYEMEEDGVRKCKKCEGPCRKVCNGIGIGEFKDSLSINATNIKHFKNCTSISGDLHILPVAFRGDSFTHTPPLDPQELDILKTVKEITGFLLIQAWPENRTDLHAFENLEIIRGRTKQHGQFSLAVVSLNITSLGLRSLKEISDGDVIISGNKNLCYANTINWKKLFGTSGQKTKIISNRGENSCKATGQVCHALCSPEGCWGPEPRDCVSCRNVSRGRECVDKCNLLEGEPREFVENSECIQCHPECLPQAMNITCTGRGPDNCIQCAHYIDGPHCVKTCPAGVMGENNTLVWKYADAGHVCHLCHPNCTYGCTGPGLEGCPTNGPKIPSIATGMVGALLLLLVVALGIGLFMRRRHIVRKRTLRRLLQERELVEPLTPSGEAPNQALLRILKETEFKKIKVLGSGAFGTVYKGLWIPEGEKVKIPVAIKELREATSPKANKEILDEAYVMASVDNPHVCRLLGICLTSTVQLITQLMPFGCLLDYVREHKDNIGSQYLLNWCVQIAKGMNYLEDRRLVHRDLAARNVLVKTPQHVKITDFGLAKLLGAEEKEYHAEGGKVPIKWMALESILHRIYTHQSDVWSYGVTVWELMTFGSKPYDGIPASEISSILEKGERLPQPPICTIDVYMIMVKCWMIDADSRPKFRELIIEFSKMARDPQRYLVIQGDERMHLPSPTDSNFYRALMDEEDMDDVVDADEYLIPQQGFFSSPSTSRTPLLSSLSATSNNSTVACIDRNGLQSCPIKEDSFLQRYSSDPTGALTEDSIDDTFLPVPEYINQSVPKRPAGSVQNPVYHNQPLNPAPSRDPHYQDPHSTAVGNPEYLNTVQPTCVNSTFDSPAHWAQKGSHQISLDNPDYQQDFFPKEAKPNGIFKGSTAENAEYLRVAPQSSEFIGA
Chain of Follistatin-related protein 3 (Homo sapiens) (O95633 whole entry, looked up): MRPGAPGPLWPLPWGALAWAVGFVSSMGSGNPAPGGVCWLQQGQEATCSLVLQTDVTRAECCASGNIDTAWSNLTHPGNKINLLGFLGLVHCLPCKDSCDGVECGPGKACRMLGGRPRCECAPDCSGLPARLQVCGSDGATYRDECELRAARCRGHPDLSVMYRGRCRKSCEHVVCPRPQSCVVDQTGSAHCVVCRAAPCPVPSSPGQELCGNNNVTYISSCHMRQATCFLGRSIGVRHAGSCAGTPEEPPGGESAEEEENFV
Chain of Left-right determination factor 2 (Homo sapiens) (O00292 whole entry, looked up): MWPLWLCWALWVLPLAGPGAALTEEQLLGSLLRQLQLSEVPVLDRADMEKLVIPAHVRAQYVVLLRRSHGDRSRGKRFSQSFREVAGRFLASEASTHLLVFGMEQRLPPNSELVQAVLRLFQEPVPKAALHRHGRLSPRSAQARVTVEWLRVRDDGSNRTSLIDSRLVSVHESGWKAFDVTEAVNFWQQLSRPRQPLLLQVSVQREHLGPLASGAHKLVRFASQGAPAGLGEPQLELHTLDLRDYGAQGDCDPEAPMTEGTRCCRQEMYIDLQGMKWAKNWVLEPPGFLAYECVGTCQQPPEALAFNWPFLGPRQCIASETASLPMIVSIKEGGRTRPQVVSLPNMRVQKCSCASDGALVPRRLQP

Regarding `CC=CC(O)C1C=CC2C(=O)N(c3ccccc3)C(=O)C2N1Nc1ccc([N+](=O)[O-])cc1` (stereo not given), the composite z-score in [1] is 0.563; in [2], -0.0639; in assay [3] it was 0.0737; in assay [5], 0.455; in [6] it was 0.464; in assay [7], 0.496. Further, the composite z-score is 0.501 in [8]; 0.113 in assay [9]; 0.896 in [10]; 1.21 in assay [11]; 0.382 in assay [13]; -0.107 in assay [14]. Moreover, the composite z-score in [15] was -0.654; in assay [16], -0.0685; in assay [17] it was 0.0469; in assay [18] it was -0.124; in assay [19] it was 0.643; in assay [20], 0.529. Also, the z-score in assay [4] was 0.43 (inactive); in [12], 0.0112.

On to `COc1ccc(C(O)C2C=CC3C(=O)N(c4ccccc4)C(=O)C3N2Nc2ccc(C#N)cc2)c2ccccc12` (stereo not given), for which the composite z-score in assay [1] was 1.2; in [2], 0.585; in [3], 0.917; in [5], 0.581; in [6], 0.811; in assay [7] it was -0.0239. Moreover, the composite z-score is 0.733 in assay [8]; 0.138 in assay [9]; 0.675 in [10]; 0.596 in assay [11]; -0.199 in assay [13]; 2.63 in assay [14]. Moreover, the composite z-score in [15] is 1.07; in assay [16] it was 0.0388; in assay [17] it was -0.0709; in [18], 1.45; in [19] it was 1.83; in [20], 1.68. The z-score is 1.8 (inactive) in [4] and -0.46 in assay [12].

With `C=C(CCCC)/C(=C/C[C@@H](OC(C)=O)c1ccc(CO)o1)c1cc(C(=O)OC)ccc1OC`, the composite z-score in [1] is 0.416; in [2] it was -0.198; in assay [3], -0.549; in assay [5] it was 1.19; in assay [6], 1.13; in assay [7], 0.0789. Also, the composite z-score amounted to 1.4 in [8]; 0.543 in assay [9]; 0.207 in assay [10]; 1.45 in assay [11]; 0.26 in [13]; 0.723 in assay [14]. The composite z-score was 0.0443 in [15]; -0.0758 in assay [16]; -0.232 in assay [17]; 0.141 in assay [18]; 0.886 in assay [19]; 1.28 in [20]. The z-score in [4] was 1.32 (inactive); in [12], -1.79.

Turning to `CC(C)C(O)C1C=CC2C(=O)N(C)C(=O)C2N1Nc1ccccc1` (stereo not given), the composite z-score was 0.778 in assay [1]; 1.36 in assay [2]; 0.598 in assay [3]; 0.943 in [5]; 0.686 in [6]; -0.0756 in assay [7]. Also, the composite z-score in assay [8] was 0.439; in [9] it was 0.4; in assay [10], 0.742; in assay [11], 0.0819; in assay [13], 0.163; in assay [14], 0.774. In addition, the composite z-score in [15] is -0.473; in [16], 0.175; in [17], 0.679; in assay [18] it was 1.66; in assay [19], 2.27; in assay [20], 1.25. In addition, the z-score was 1.01 (inactive) in [4] and 0.247 in assay [12].

As for `CC[C@H]1C2=C3C(CC[C@H]4C(OCc5ccc(F)cc5C(F)(F)F)OC[C@](C)([C@@H]34)N(C(=O)OC(C)(C)C)C2)C2COC(=O)OCC21` (stereo not given in full), the composite z-score in assay [1] was 0.282; in assay [2] it was 0.817; in assay [3], 1.12; in assay [5], -0.0217; in assay [6], 0.737; in assay [7], 0.128. The composite z-score in [8] is 0.719; in [9], -1.02; in assay [10], 1.06; in [11] it was 1.34; in assay [13], -0.532; in assay [14] it was 2.48. For the same molecule, the composite z-score in [15] was 0.911; in assay [16], -0.0297; in [17], 0.246; in assay [18] it was -0.712; in assay [19], 0.713; in assay [20], 0.347. Besides, the z-score in assay [4] is -0.499 (inactive); in [12], -2.1.

Take `C=CCN1C(=O)[C@@]2(CCC(=O)OC(C)(C)C)N=C(c3ccc(OCCCO)cc3)O[C@H]2c2ccccc21`: the composite z-score in assay [1] stood at 1.25; in [2], 0.549; in [3], 1; in [5], 0.0195; in assay [6], 1.13; in assay [7] it was 0.217. The composite z-score came out at 0.792 in [8]; 0.116 in assay [9]; 1.4 in assay [10]; 1.36 in assay [11]; 0.224 in [13]; 1.47 in assay [14]. Also, the composite z-score in assay [15] is 0.516; in assay [16], 0.065; in assay [17], 0.0048; in assay [18], -0.226; in assay [19] it was 0.144; in assay [20], 0.916. The z-score in assay [4] was 0.0157 (inactive); in assay [12], -2.97.
